This passage reports Potency and outcome results from PubChem BioAssay (Tox21).

Assay [1] can be described thus: qHTS assay to identify small molecule agonists of the peroxisome proliferator-activated receptor delta (PPARd) signaling pathway - cell viability counter screen (AID 743211). Further: nearly all actives have a fitted effect of over 55% in size. Further: potency means the concentration at half of the fitted maximal effect. An outline of the steps:
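Viability of GeneBLAzer PPARd UAS-bla HEK293H cells was assessed after 17 h compound incubation at 37C, using CellTiter-Glo reagent added after the reporter read and luminescence recorded 30 min later.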
(qHTS replaces the single test concentration by a dilution series.)

The target in assay [2] is Peroxisome proliferator-activated receptor delta (Homo sapiens) (UniProt Q03181). Briefly: qHTS assay to identify small molecule agonists of the peroxisome proliferator-activated receptor delta (PPARd) signaling pathway (AID 743212; calls by dose curve). An outline of the steps:
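Read-out: beta-lactamase FRET fluorescence after 2 h room-temperature incubation with LiveBLAzer B/G substrate. Cells were HEK293H carrying a UAS-bla reporter for PPARd, treated at 37 C with DMSO-dissolved compounds.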

Assay [3] is described as follows: qHTS assay to identify small molecule antagonists of the peroxisome proliferator-activated receptor delta (PPARd) signaling pathway - cell viability counter screen (AID 743213). Further: nearly all actives have a fitted effect of over 50% in size. In short, it runs like this: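 Cytotoxicity counter screen: CellTiter-Glo luminescence read 30 min after addition, in the same wells as the reporter assay. There, PPARd UAS-bla HEK293H cells (3000/well) were treated 17 h at 37 C with compound and 300 nM L165041.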

For assay [4], the target named is Peroxisome proliferator-activated receptor delta (Homo sapiens) (UniProt Q03181). Briefly: qHTS assay to identify small molecule antagonists of the peroxisome proliferator-activated receptor delta (PPARd) signaling pathway (AID 743215; active means well fitted inhibition curve with a large enough effect in the signal ratio in the repeat runs, not every such curve was filed as active; the % refers to the signal ratio;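 further: cells stimulated with agonist L165041 at 300 nM final during compound exposure; series mostly up to about 62 µM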). An outline of the steps: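 Screen format: qHTS, antagonist mode. HEK293H PPARd-bla cells received compound and 300 nM L165041 (final), 17 h, 37 C. Beta-lactamase detected via FRET substrate fluorescence, 2 h, room temperature.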
Peroxisome proliferator-activated receptor delta (Homo sapiens), sequence (Q03181 whole entry, looked up): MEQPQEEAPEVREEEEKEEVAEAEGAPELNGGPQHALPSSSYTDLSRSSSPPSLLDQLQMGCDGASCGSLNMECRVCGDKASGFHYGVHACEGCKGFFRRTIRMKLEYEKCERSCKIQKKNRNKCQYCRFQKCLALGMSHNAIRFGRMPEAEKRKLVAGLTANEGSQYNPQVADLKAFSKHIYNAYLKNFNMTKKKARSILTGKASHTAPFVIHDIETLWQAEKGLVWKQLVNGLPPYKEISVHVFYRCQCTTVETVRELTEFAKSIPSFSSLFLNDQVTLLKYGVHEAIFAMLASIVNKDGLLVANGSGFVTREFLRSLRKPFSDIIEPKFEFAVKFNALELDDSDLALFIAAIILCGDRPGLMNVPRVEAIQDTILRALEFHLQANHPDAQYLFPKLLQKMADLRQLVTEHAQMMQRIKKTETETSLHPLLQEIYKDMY

Assay [5] is described as follows: qHTS assay to identify small molecule agonists of the farnesoid-X-receptor (FXR) signaling pathway - cell viability counter screen (AID 743218). Further: nearly all actives have a fitted effect of over 45% in size. An outline of the steps: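 Same-well cytotoxicity check on FXR-UAS-bla HEK 293T cells: 5 h attachment, 16 h compound at 37 C, CellTiter-Glo luminescence read at room temperature after 30 min.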
Assay [6] is described as follows: qHTS assay to identify small molecule antagonists of the farnesoid-X-receptor (FXR) signaling pathway - cell viability counter screen (AID 743221; active means well fitted cell-killing curve with a large enough effect in the repeat runs, not every such curve was filed as active; further: nearly all actives have a fitted effect of over 50% in size). An outline of the steps: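 Quantitative HTS of the Tox21 10K library run in parallel with the beta-lactamase reporter read. HEK 293T cells carrying a UAS-driven bla reporter got compound and 50 uM CDCA (final) for 16 h; ATP-based luminescence followed.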

In assay [7] the target is Vitamin D3 receptor (Homo sapiens) (UniProt P11473). Nature of the assay: qHTS assay to identify small molecule agonists of the vitamin D receptor (VDR) signaling pathway (AID 743222; calls by dose curve). In short, it runs like this:
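Using LiveBLAzer B/G FRET detection, agonism was scored in VDR-bla cells exposed overnight (16 h, 37C) to DMSO-dissolved compounds; substrate incubation was 2 h at room temperature.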

For assay [8] the target is unchanged. Briefly: qHTS assay to identify small molecule antagonists of the vitamin D receptor (VDR) signaling pathway (AID 743223; active means well fitted inhibition curve with a large enough effect in the signal ratio in the repeat runs, not every such curve was filed as active; the % refers to the signal ratio). An outline of the steps:
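Fluorescence from LiveBLAzer B/G FRET substrate, read after 2 h at room temperature, reflects beta-lactamase reporter activity in VDR-bla cells treated 16 h at 37C with compounds and agonist 1alpha,25-dihydroxyvitamin D3 (3 nM final).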

Assay [9] is described as follows: qHTS assay to identify small molecule agonists of the vitamin D receptor (VDR) signaling pathway - cell viability counter screen (AID 743224). Further: series mostly up to about 63 µM; nearly all actives have a fitted effect of over 50% in size. An outline of the steps: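 Counter screen for cytotoxicity: VDR-bla cells at 2,000 cells/well, 16 h compound exposure, then CellTiter-Glo luminescence after the beta-lactamase measurement.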
The nature of assay [10]: qHTS assay to identify small molecule antagonists of the vitamin D receptor (VDR) signaling pathway - cell viability counter screen (AID 743225). Further: nearly all actives have a fitted effect of over 50% in size. An outline of the steps: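 Cells (VDR-UAS-bla HEK 293T) are plated, rested 4 h at 37C, dosed with compound and 3 nM final 1-alpha,25-dihydroxy vitamin D3, and incubated 16 h. Viability is taken from CellTiter-Glo luminescence in the reporter wells.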

The nature of assay [11]: qHTS assay to identify small molecule agonists of the NFkB signaling pathway (AID 1159509; active means well fitted curve in the direction sought with a large enough effect in the signal ratio in the repeat runs, not every such curve was filed as active; the % refers to the signal ratio; further: series mostly up to about 61 µM). An outline of the steps: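 Beta-lactamase reporter assay run in quantitative high-throughput format on an NF-kB-responsive ME-180 line, with 5 hr compound treatment and a FRET-based blue/green fluorescence readout.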
Assay [12] can be described thus: qHTS assay to identify small molecule agonists of the NFkB signaling pathway - cell viability counter screen (AID 1159515; calls by dose curve; further: series mostly up to about 61 µM; nearly all actives have a fitted effect of over 55% in size). An outline of the steps: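 Counter screen run alongside the NFkB-bla agonist assay: ME-180 reporter cells exposed to compounds for 5 hr, then lysed with CellTiter-Glo in the same wells. Luminescence, read after 30 min, reflects viable cells.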

Assay [13] can be described thus: qHTS assay to identify small molecule agonists of the endoplasmic reticulum stress response signaling pathway - cell viability counter screen (AID 1159517; calls by dose curve). An outline of the steps:
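Steps: seed 1,500 ESRE-bla HeLa cells per well; incubate overnight at 37 C, 5% CO2; add compounds in DMSO for 5 hr; run FRET substrate 2 hr RT; add CellTiter-Glo, wait 30 min, read luminescence.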

Assay [14] is described as follows: qHTS assay to identify small molecule antagonists of the retinoid-related orphan receptor gamma (ROR-gamma) signaling pathway - cell viability counter screen (AID 1159520). Further: nearly all actives have a fitted effect of over 50% in size. In short, it runs like this: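 Tet-on ROR gamma CHO cells were given compounds for 2 hr, then doxycycline hyclate at 1 uM final, and incubated 16 hr at 37 C. Viability was measured as ATP content by CellTiter-Glo luminescence.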

Assay [15] concerns the target Nuclear receptor ROR-gamma (Homo sapiens) (UniProt P51449). Briefly: qHTS assay to identify small molecule antagonists of the retinoid-related orphan receptor gamma (ROR-gamma) signaling pathway (AID 1159521). An outline of the steps:
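RORγ antagonism is scored from reduced reporter luminescence in Tet-on CHO cells. Induction used 1 uM final doxycycline hyclate for 16 h at 37 C, following a 2 h compound exposure.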

The nature of assay [16]: qHTS assay to identify small molecule agonists of the AP-1 signaling pathway - cell viability counter screen (AID 1159525; calls by dose curve; further: nearly all actives have a fitted effect of over 55% in size). In short, it runs like this:
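Same-well cytotoxicity counter screen of the Tox21 10K library in ME-180 cells. The readout is ATP-dependent luminescence after 5 h compound treatment. Data are normalised to DMSO and tetra n-octyl ammonium bromide controls.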

Assay [17] can be described thus: qHTS assay to identify small molecule agonists of the AP-1 signaling pathway (AID 1159526; calls by dose curve).
Assay [18] addresses Bile acid receptor (Homo sapiens) (UniProt Q96RI1). Nature of the assay: qHTS assay to identify small molecule antagonists of the farnesoid-X-receptor (FXR) signaling pathway (AID 743217; active means well fitted inhibition curve with a large enough effect in the signal ratio in the repeat runs, not every such curve was filed as active; the % refers to the signal ratio). An outline of the steps: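 Quantitative HTS, beta-lactamase reporter format: FXR-UAS-bla HEK 293T cells co-treated 16 h at 37 °C with compounds and 50 uM final chenodeoxycholic acid, then read by B/G FRET fluorescence.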

Results filed as inconclusive are left out. Where a structure was tested more than once in an assay, its records may differ in their call. Calls of active or inactive are those of the source. Unless noted, the call rests on the fitted dose curve; in most records, active means well fitted curve in the direction sought with a large enough effect in the repeat runs; inconclusive means weak or mixed curves; inactive means no such curve, though single readings can be large; an effect the other way counts as inactive or inconclusive.

Bile acid receptor (Homo sapiens), sequence (Q96RI1 whole entry, looked up): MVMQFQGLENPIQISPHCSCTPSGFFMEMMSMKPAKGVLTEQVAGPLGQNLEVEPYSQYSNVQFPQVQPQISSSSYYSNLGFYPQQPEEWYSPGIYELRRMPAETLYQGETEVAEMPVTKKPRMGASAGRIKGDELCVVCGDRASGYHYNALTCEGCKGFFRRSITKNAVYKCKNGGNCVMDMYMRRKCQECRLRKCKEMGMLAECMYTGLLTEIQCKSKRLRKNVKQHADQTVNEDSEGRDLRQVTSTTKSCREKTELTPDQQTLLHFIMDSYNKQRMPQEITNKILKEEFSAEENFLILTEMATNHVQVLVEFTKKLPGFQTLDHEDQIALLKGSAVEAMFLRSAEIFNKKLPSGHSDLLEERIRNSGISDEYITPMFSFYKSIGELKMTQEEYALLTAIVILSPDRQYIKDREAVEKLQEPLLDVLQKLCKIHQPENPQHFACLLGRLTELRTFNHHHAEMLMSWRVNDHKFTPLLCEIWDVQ
Vitamin D3 receptor (Homo sapiens), sequence (P11473 whole entry, looked up): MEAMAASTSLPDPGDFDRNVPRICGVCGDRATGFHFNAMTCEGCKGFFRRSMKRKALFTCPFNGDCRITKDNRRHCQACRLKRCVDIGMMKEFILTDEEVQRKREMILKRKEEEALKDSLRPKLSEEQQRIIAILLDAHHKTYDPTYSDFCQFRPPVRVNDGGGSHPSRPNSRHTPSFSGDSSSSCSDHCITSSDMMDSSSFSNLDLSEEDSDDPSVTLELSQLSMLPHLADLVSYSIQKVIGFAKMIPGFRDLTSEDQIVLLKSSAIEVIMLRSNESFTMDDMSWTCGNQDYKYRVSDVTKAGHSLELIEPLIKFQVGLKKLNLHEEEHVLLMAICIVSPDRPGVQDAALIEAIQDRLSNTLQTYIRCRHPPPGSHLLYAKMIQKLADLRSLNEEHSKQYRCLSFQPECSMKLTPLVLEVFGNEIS

In the case of `NC(=O)NO`, the Potency entry in [1], in assay [3], in assay [5], in assay [8], in assay [9] and in assay [13] was “inactive” in each case. Further, the Potency result in [15] and in assay [17] was “inactive” throughout. In addition, the call in assay [2], in [4], in assay [6], in [7], in [10] and in assay [11] was inactive. Also, the outcome in [12], in assay [14] and in assay [16] was inactive.
Consider `Cc1c(N(C)CS(=O)(=O)O)c(=O)n(-c2ccccc2)n1C`, for which the Potency entry in assay [1], in [3], in assay [5], in assay [8], in assay [9] and in assay [13] was “inactive” each time. The Potency result in [15] and in [17] was “inactive” throughout. Moreover, the result in assay [2], in assay [4], in assay [6], in assay [7], in [10] and in [11] was inactive. For the same compound, the result in assay [12], in [14] and in assay [16] was inactive.
In the case of `CCOCCO`, the Potency result in assay [1], in assay [3], in assay [18], in [5], in [8] and in assay [9] was “inactive” each time. Also, the Potency result in assay [13], in assay [15] and in [17] was “inactive” in each case. Moreover, the outcome in [6], in assay [7], in [10], in assay [11], in assay [12] and in [14] was inactive. For the same compound, the compound was called inactive in [16].
As for `COc1ccc(O)cc1`, the Potency result in assay [1], in assay [3], in assay [5], in assay [8], in [9] and in [13] was “inactive” throughout. Further, the Potency result in assay [17] was “inactive”. Besides, the call in assay [2], in assay [4], in assay [6], in [7], in [10] and in assay [11] was inactive. Moreover, the result in assay [12], in assay [14] and in [16] was inactive.
For `Nc1ccc(N=Nc2ccccc2)c(N)n1`, the Potency in assay [1] was 43.9 µM (active) and inactive. For the same compound, the call in assay [2], in assay [4], in assay [6], in assay [7], in assay [10] and in [11] was inactive. Moreover, the compound was called inactive in assay [12] and in assay [14]. Further, the Potency result in assay [3], in assay [5], in [8], in assay [9], in [13] and in [15] was “inactive” in each case. Moreover, in [17], the Potency result was “inactive”.
As for `N[C@@H](Cc1c[nH]c2ccccc12)C(=O)O`, the Potency result in assay [1], in assay [3], in assay [5], in assay [8], in [9] and in [13] was “inactive” each time. Moreover, the Potency result in [15] and in assay [17] was “inactive” in each case. Besides, the compound was called inactive in assay [2], in assay [4], in assay [6], in assay [7], in [10] and in assay [11]. Moreover, the outcome in assay [12], in [14] and in assay [16] was inactive.
As for `CN(C)C=O`, the Potency entry in assay [1], in [3], in [18], in assay [5], in assay [9] and in [13] was “inactive” in each case. Also, the Potency entry in [15] and in assay [17] was “inactive” throughout. Moreover, the call in assay [6], in assay [10], in assay [11], in assay [12], in assay [14] and in assay [16] was inactive.
In the case of `C=C(C)OC(C)=O`, the Potency result in [1], in assay [3], in assay [5], in assay [8], in [9] and in assay [13] was “inactive” in each case. Moreover, the Potency entry in [15] and in [17] was “inactive” in each case. In addition, the outcome in assay [6], in assay [7], in assay [10], in assay [11], in [12] and in [14] was inactive. Moreover, the compound was called inactive in [16].
